Source: PubChem BioAssay (NCI)
About 83,000 compounds went through this panel and 20% of them were active in at least one assay; those are over-represented in the sample as a whole.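 96-well plates, one dose, 48 hours. Percent growth reported; active if below 10.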 Unmarked numbers belong to inactive results. Activity calls are given as the source filed them.

Experiments:
Assay in all cases: NCI-60 one-dose screen, 48 h (100 = growth as untreated, 0 = no growth, -100 = all killed)
DU-145 prostate = details: 10 µM unless noted
K-562 leukemia = details: 10 µM unless noted
MALME-3M melanoma = details: 10 µM unless noted
MDA-MB-231 breast = details: 10 µM unless noted
RXF 393 renal = details: 10 µM unless noted
SF-268 CNS = details: 10 µM unless noted
SF-295 CNS = details: 10 µM unless noted
SF-539 CNS = details: 10 µM unless noted
UACC-257 melanoma = details: 10 µM unless noted
M14 melanoma = details: 10 µM unless noted
HCT-15 colon = details: 10 µM unless noted
HT29 colon = details: 10 µM unless noted
SNB-19 CNS = details: 10 µM unless noted
U251 CNS = details: 10 µM unless noted
PC-3 prostate = details: 10 µM unless noted
SK-MEL-5 melanoma = details: 10 µM unless noted
UACC-62 melanoma = details: 10 µM unless noted
LOX IMVI melanoma = details: 10 µM
SK-MEL-28 melanoma = details: 10 µM unless noted

## COc1c(F)ccc(C(=O)Nc2ccc3nc(NC(=O)C4CCCN(S(=O)(=O)c5ccc(Br)c(F)c5)C4)sc3c2)c1F (stereo not given)
DU-145 prostate
  growth: 102%
K-562 leukemia
  growth: 62.5%
MALME-3M melanoma
  growth: 95.6%
MDA-MB-231 breast
  growth: 83.5%
RXF 393 renal
  growth: -1.15% (active)
SF-268 CNS
  growth: 96.7%
SF-295 CNS
  growth: 72.5%
SF-539 CNS
  growth: 64.5%
UACC-257 melanoma
  growth: 80.7%
M14 melanoma
  growth: 80.7%
HCT-15 colon
  growth: 73.6%
HT29 colon
  growth: 78.2%
SNB-19 CNS
  growth: 81.9%
U251 CNS
  growth: 69.8%
PC-3 prostate
  growth: 62.6%
SK-MEL-5 melanoma
  growth: 85.7%
UACC-62 melanoma
  growth: 72%
LOX IMVI melanoma
  growth: 78.9%
SK-MEL-28 melanoma
  growth: 99.6%

## Cn1cc(-c2cc3nc(-c4cn(C)c5ncccc45)cc(N)n3n2)c2ccccc21
DU-145 prostate
  growth: 40.9%
K-562 leukemia
  growth: -34.9% (active)
MALME-3M melanoma
  growth: -47.8% (active)
MDA-MB-231 breast
  growth: -19.9% (active)
RXF 393 renal
  growth: -50.4% (active)
SF-268 CNS
  growth: 15%
SF-295 CNS
  growth: -30.6% (active)
SF-539 CNS
  growth: -78.7% (active)
UACC-257 melanoma
  growth: -49.7% (active)
M14 melanoma
  growth: 5.56% (active)
HCT-15 colon
  growth: 9.76% (active)
HT29 colon
  growth: -6.2% (active)
SNB-19 CNS
  growth: 37.7%
U251 CNS
  growth: -8.69% (active)
PC-3 prostate
  growth: 27.2%
SK-MEL-5 melanoma
  growth: -69.3% (active)
UACC-62 melanoma
  growth: -0.244% (active)
SK-MEL-28 melanoma
  growth: -22.5% (active)

## CN(C)CCOc1ccc(C(=O)C2[C@H](c3ccc(Cl)cc3)[C@@H](c3ccccc3)NC23C(=O)Nc2ccccc23)cc1 (stereo not given in full)
DU-145 prostate
  growth: 66.6%
K-562 leukemia
  growth: -51.5% (active)
MALME-3M melanoma
  growth: 79.8%
MDA-MB-231 breast
  growth: 49.5%
RXF 393 renal
  growth: 50.4%
SF-268 CNS
  growth: 78.1%
SF-295 CNS
  growth: 65.7%
SF-539 CNS
  growth: 82.8%
UACC-257 melanoma
  growth: 95.8%
M14 melanoma
  growth: 45.2%
HCT-15 colon
  growth: 12%
HT29 colon
  growth: -69.3% (active)
SNB-19 CNS
  growth: 83.8%
U251 CNS
  growth: 11.9%
PC-3 prostate
  growth: 41.9%
SK-MEL-5 melanoma
  growth: 83.7%
LOX IMVI melanoma
  growth: -94.3% (active)
SK-MEL-28 melanoma
  growth: 94.6%

## COc1ccc2[nH]c(O)c(N=NC(=O)Cn3c(-c4ccccc4)nc4cc(C)ccc43)c2c1
DU-145 prostate
  growth: 38.2%
K-562 leukemia
  growth: 12.3%
MALME-3M melanoma
  growth: -48% (active)
MDA-MB-231 breast
  growth: -26.3% (active)
RXF 393 renal
  growth: -35.6% (active)
SF-268 CNS
  growth: 38.5%
SF-295 CNS
  growth: 44.9%
SF-539 CNS
  growth: -28.1% (active)
UACC-257 melanoma
  growth: 21.7%
M14 melanoma
  growth: 9.19% (active)
HCT-15 colon
  growth: 3.08% (active)
HT29 colon
  growth: -1.1% (active)
SNB-19 CNS
  growth: 59.2%
U251 CNS
  growth: 32.4%
PC-3 prostate
  growth: 21.5%
SK-MEL-5 melanoma
  growth: -23.8% (active)
UACC-62 melanoma
  growth: 6.74% (active)
LOX IMVI melanoma
  growth: 38.3%
SK-MEL-28 melanoma
  growth: -23.6% (active)

## Cc1ccccc1[C@H]1C(C(=O)c2ccc(Cl)cc2)C2(N[C@@H]1c1ccccc1)C(=O)Nc1ccc(Br)cc12 (stereo not given in full)
DU-145 prostate
  growth: 15%
K-562 leukemia
  growth: 1.41% (active)
MALME-3M melanoma
  growth: 45.1%
MDA-MB-231 breast
  growth: -19.8% (active)
RXF 393 renal
  growth: -29% (active)
SF-268 CNS
  growth: 31%
SF-295 CNS
  growth: 19.3%
SF-539 CNS
  growth: 36.9%
UACC-257 melanoma
  growth: 37.3%
M14 melanoma
  growth: 1.39% (active)
HCT-15 colon
  growth: 7.15% (active)
HT29 colon
  growth: -58.6% (active)
SNB-19 CNS
  growth: 38.4%
U251 CNS
  growth: -3.71% (active)
PC-3 prostate
  growth: -4.58% (active)
SK-MEL-5 melanoma
  growth: 35.3%
UACC-62 melanoma
  growth: 11.2%
SK-MEL-28 melanoma
  growth: 41%

## COc1c(F)ccc(C(=O)Nc2ccc3nc(NC(=O)C4CCCN(S(=O)(=O)c5ccc(C#N)cc5)C4)sc3c2)c1F (stereo not given)
DU-145 prostate
  growth: 95.7%
K-562 leukemia
  growth: 62.6%
MALME-3M melanoma
  growth: 97.5%
MDA-MB-231 breast
  growth: 99.1%
RXF 393 renal
  growth: 46.7%
SF-268 CNS
  growth: 93.5%
SF-295 CNS
  growth: 90.1%
SF-539 CNS
  growth: 73.1%
UACC-257 melanoma
  growth: 87.1%
M14 melanoma
  growth: 92.7%
HCT-15 colon
  growth: 90.1%
HT29 colon
  growth: 85.8%
U251 CNS
  growth: 89.3%
PC-3 prostate
  growth: 81.9%
SK-MEL-5 melanoma
  growth: 82.5%
UACC-62 melanoma
  growth: 78.7%
LOX IMVI melanoma
  growth: 95.4%
SK-MEL-28 melanoma
  growth: 105%

## COc1ccc(C2(SCCNCc3cc(N(C)C)ccn3)c3ccccc3C=Cc3ccccc32)cc1
DU-145 prostate
  growth: 18.1%
K-562 leukemia
  growth: 2.08% (active)
MALME-3M melanoma
  growth: -1.5% (active)
MDA-MB-231 breast
  growth: -29.2% (active)
RXF 393 renal
  growth: 8.16% (active)
SF-268 CNS
  growth: 28.2%
SF-295 CNS
  growth: 1.44% (active)
SF-539 CNS
  growth: -67.7% (active)
UACC-257 melanoma
  growth: 41.1%
M14 melanoma
  growth: -44.7% (active)
HCT-15 colon
  growth: 2.66% (active)
HT29 colon
  growth: -43% (active)
U251 CNS
  growth: 0.439% (active)
PC-3 prostate
  growth: 13.8%
SK-MEL-5 melanoma
  growth: -20.3% (active)
UACC-62 melanoma
  growth: 38%
LOX IMVI melanoma
  growth: 2.34% (active)
SK-MEL-28 melanoma
  growth: 29.9%

## CCCSc1nc(NCCc2c[nH]c3ccccc23)c(C#N)c(-c2ccccc2)n1
DU-145 prostate
  growth: 75.3%
K-562 leukemia
  growth: 25.2%
MALME-3M melanoma
  growth: 100%
MDA-MB-231 breast
  growth: 40.6%
RXF 393 renal
  growth: 55.2%
SF-268 CNS
  growth: 70.5%
SF-295 CNS
  growth: 72.6%
SF-539 CNS
  growth: 66.2%
UACC-257 melanoma
  growth: 100%
M14 melanoma
  growth: 83.5%
HCT-15 colon
  growth: 27.3%
HT29 colon
  growth: 30.3%
U251 CNS
  growth: 44.6%
PC-3 prostate
  growth: 35%
SK-MEL-5 melanoma
  growth: 41.6%
UACC-62 melanoma
  growth: 76.3%
LOX IMVI melanoma
  growth: 53.3%
SK-MEL-28 melanoma
  growth: 97.4%

## Cn1cc(-c2cc3nc(-c4cn(C)c5ncc(Br)cc45)cc(N)n3n2)c2ccccc21
DU-145 prostate
  growth: 16.1%
K-562 leukemia
  growth: -30% (active)
MALME-3M melanoma
  growth: -85.2% (active)
MDA-MB-231 breast
  growth: -64.7% (active)
RXF 393 renal
  growth: -74% (active)
SF-268 CNS
  growth: 11.8%
SF-295 CNS
  growth: -60.2% (active)
SF-539 CNS
  growth: -90.2% (active)
UACC-257 melanoma
  growth: -77.4% (active)
M14 melanoma
  growth: -72.6% (active)
HCT-15 colon
  growth: -23.3% (active)
HT29 colon
  growth: -86.1% (active)
SNB-19 CNS
  growth: -27% (active)
U251 CNS
  growth: -68.8% (active)
PC-3 prostate
  growth: -15.5% (active)
SK-MEL-5 melanoma
  growth: -94% (active)
UACC-62 melanoma
  growth: -83.2% (active)
SK-MEL-28 melanoma
  growth: -91.6% (active)

## Cn1cc(-c2cc(N)n3nc(-c4cn(C)c5ncc(Br)cc45)cc3n2)c2cc(Br)cnc21
DU-145 prostate
  growth: 5.43% (active)
K-562 leukemia
  growth: -41.6% (active)
MALME-3M melanoma
  growth: -66.6% (active)
MDA-MB-231 breast
  growth: 6.75% (active)
RXF 393 renal
  growth: 23.1%
SF-268 CNS
  growth: 50%
SF-295 CNS
  growth: -63.5% (active)
SF-539 CNS
  growth: -83.4% (active)
UACC-257 melanoma
  growth: 60.3%
M14 melanoma
  growth: -64.7% (active)
HCT-15 colon
  growth: -76.6% (active)
HT29 colon
  growth: -85% (active)
U251 CNS
  growth: -62.1% (active)
PC-3 prostate
  growth: 1.06% (active)
SK-MEL-5 melanoma
  growth: 34.8%
UACC-62 melanoma
  growth: -82.3% (active)
LOX IMVI melanoma
  growth: -100% (active)
SK-MEL-28 melanoma
  growth: -49.9% (active)

## O=c1[nH]c2ccc(Cl)cc2cc1CSc1nccc(-c2ccc(Cl)cc2)n1
DU-145 prostate
  growth: 78.9%
K-562 leukemia
  growth: 64.7%
MALME-3M melanoma
  growth: 51%
MDA-MB-231 breast
  growth: 45.7%
RXF 393 renal
  growth: 35.3%
SF-268 CNS
  growth: 54.3%
SF-295 CNS
  growth: 16.8%
SF-539 CNS
  growth: 3.24% (active)
UACC-257 melanoma
  growth: 60.9%
M14 melanoma
  growth: 71.1%
HCT-15 colon
  growth: 56.9%
HT29 colon
  growth: 67.7%
SNB-19 CNS
  growth: 40.4%
U251 CNS
  growth: 47.4%
PC-3 prostate
  growth: 49.9%
SK-MEL-5 melanoma
  growth: 48.6%
UACC-62 melanoma
  growth: 31.8%
SK-MEL-28 melanoma
  growth: 46.1%
